Sampled rows, rich in hits. Any-hit rate of the full collection: about 1.6%.
KCNQ2 pot: KCNQ2 (rat) channel potentiation | O88943 | CHO-K1 KCNQ2, FluxOR thallium flux fluorescence; stronger effect = higher value | B-score at 10 µM | actives 0.54% (n = 310,000) | AID 2239;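 active = fluorescence ratio B-score at least 3 SD of library B-scores, with initial fluorescence B-score within 3 of them, cut at about 5.3 in these data; same plate scores as AID 2156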;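 also: B-score of peak minus minimum over baseline fluorescence ratio after K+ and Tl+ stimulus; positive B-score means potentiation of KCNQ2 with more thallium influx and brighter signal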
Target sequence (O88943 whole entry, looked up): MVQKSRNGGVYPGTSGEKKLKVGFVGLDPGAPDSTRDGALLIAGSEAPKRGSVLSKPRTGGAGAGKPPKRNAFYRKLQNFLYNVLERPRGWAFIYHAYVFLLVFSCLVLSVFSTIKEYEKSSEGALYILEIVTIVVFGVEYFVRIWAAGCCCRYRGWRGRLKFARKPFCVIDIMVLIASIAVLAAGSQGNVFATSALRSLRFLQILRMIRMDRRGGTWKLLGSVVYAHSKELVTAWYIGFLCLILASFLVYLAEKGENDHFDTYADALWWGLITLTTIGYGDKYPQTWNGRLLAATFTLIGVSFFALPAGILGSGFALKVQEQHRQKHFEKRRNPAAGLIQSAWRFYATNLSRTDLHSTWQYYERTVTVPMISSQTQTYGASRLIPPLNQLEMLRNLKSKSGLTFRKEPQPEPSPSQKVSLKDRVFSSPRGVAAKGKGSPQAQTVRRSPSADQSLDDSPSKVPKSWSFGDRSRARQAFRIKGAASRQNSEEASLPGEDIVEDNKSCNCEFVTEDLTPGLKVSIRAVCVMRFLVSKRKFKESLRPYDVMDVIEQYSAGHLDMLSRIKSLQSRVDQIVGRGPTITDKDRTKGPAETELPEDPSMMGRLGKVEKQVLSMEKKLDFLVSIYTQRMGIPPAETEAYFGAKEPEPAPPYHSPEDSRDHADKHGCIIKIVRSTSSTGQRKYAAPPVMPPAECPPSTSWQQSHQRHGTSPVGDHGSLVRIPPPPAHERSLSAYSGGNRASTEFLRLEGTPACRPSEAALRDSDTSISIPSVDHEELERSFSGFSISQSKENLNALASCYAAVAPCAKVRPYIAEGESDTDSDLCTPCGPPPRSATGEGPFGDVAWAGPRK
KCNQ2 inh: KCNQ2 (rat) channel inhibition; O88943; CHO-K1 KCNQ2, FluxOR thallium flux, 20 min; stronger effect = lower value; B-score at 10 µM; actives 1.1% (n = 310,000);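 active = fluorescence ratio B-score at most minus 3 library SDs, with starting brightness B-score within 2 library SDs, cut at about -5.5 in these data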
Kir21 conf inh: confirmation of mouse Kir2.1 potassium channel inhibitors; shares compounds with KCNQ2 pot; Kir2.1-expressing cells, FluxOR thallium flux fluorescence; stronger effect = lower value; Tl flux remaining, % of negative control (stronger effect = lower value), % at 10 µM; actives 41% (n = 2,300); AID 2032;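 active = Primary-screen hit whose thallium flux fell at least 3 control SD below untreated wells in both duplicates, with normal baseline fluorescence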;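 also: 0% = blank wells without stimulus and 100% = stimulated no-compound controls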
HEK293 Tl flux: parental HEK293 activity in Kir2.1 inhibitor counter-screen; FluxOR signal as % of negative control (100 = no effect), % at 10 µM; AID 2105; shares compounds with KCNQ2 pot; parental HEK293 cells, FluxOR thallium flux fluorescence; 0% = unstimulated blank wells; actives 19% (n = 2,300);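 active = dye signal at least 3 control SD above or below untreated wells in both duplicates, raw fluorescence within 3, either direction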;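 also: percent is based on the flux ratio of peak minus minimum fluorescence over baseline F0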
CHO-K1 ctr: alters thallium flux in parental CHO-K1 cells, KCNQ2 counter-screen | shares compounds with KCNQ2 pot | activity increase over 3SD of controls, % at 10 µM | FluxOR thallium flux fluorescence; zero = vehicle mean+3SD, 100% = vehicle-minus-blank window | actives 43% (n = 1,200);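 active = signal rise of at least 3 SD above the untreated control mean, in both duplicate wells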;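 also: counter screen of KCNQ2 potentiator hits so any rise reflects channel-independent effects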
KCNQ1 pot spec: tests whether KCNQ2 potentiators also act on human KCNQ1. shares compounds with KCNQ2 pot. activation over 3SD threshold, % at 10 µM. CHO KCNQ1 stable, FluxOR thallium flux fluorescence; beyond 3SD, as % of vehicle-control signal. AID 2283. actives 28% (n = 1,200);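 active = fluorescence ratio rise of at least 3 SD of vehicle wells above their mean, in both replicate wells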;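 also: 0% = vehicle mean plus 3 SD and 100% = vehicle minus unstimulated blank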
KCNQ2 pot conf: confirmation of rat KCNQ2 potassium channel potentiators; shares compounds with KCNQ2 pot; CHO-KCNQ2 cells, FluxOR thallium flux fluorescence; potentiation, less the hit threshold, % at 10 µM; actives 68% (n = 1,200); AID 2287;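 active = fluorescence ratio rising 3 SD or more over the vehicle control mean in both replicates, plus primary screen hit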;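 also: peak minus minimum thallium fluorescence divided by baseline after K/Tl stimulus; 0% = vehicle mean plus 3 SD and 100% = vehicle minus unstimulated blank difference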
Kir21 spec: tests whether KCNQ2 potentiators also affect mouse Kir2.1. activity over 3SD threshold, % at 10 µM. shares compounds with KCNQ2 pot. HEK293 Kir2.1, FluxOR thallium flux fluorescence. actives 2% (n = 1,200);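 active = fluorescence ratio rise of at least 3 SD above the vehicle-control mean, seen in both replicates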;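 also: 0% = vehicle mean plus 3 SD and 100% = vehicle minus no-stimulus blank window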
KCNQ2 W236L MoA: rat KCNQ2 W236L mutant potentiation by KCNQ2 potentiators; actives 10% (n = 940); AID 2558; CHO KCNQ2-W236L, automated patch clamp current; shares compounds with KCNQ2 pot; current increase over 3SD of negative controls (%), stronger effect = higher value, % at 25 µM;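 active = current increase at least 3 SD of the untreated controls above them in both duplicate recordings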
* hit, by the source's call; i = inactive; · = not tested or not shown.

SMILES	KCNQ2 pot	KCNQ2 inh	Kir21 conf inh	HEK293 Tl flux	others
CS(=O)(=O)N1CCC(C(=O)Nc2cc(Cl)cc(Cl)c2)CC1	0.48	i	·	·
CC(=O)Nc1ccc(S(=O)(=O)N2CCC(N3CCCCC3)CC2)cc1	·	i	·	·
Cc1cc(S(=O)(=O)Nc2cc(C)c(O)c(C)c2)c(C)s1	·	i	72%*	i
COc1ccc(-c2nc(=S)[nH][nH]2)cc1OC	·	i	·	·
O=C(CC12CC3CC(CC(C3)C1)C2)NC(Cc1ccccc1)C(=O)O (stereo unspecified)	0.32	i	·	·
COc1cc(-c2nc(CN3CCCCC3CCNC(C)=O)c(C)o2)ccc1F (stereo unspecified)	2	i	·	·
CCOC(=O)c1c(C)[nH]c(C)c1S(=O)(=O)N(C)CC(=O)N(C)Cc1ccccc1	·	i	·	·
COc1cc(C)c(Cl)cc1S(=O)(=O)NC1CC(C)(C)NC(C)(C)C1	·	i	·	·
COc1ccc(CNCC(O)COc2ccc(C)cc2[N+](=O)[O-])cc1 (stereo unspecified)	·	i	26%*	i
O=C(COc1ccccc1Cl)NCCC1=CCCCC1	·	i	·	·
CCC(C(=O)NCCN1CCOCC1)n1c2ccccc2c2nc(=O)cc(C)n21 (stereo unspecified)	0.23	i	·	·
CC(C)(C)c1csc(SCC(=O)Nc2ccc(Cl)cn2)n1	7*	i	i	i	CHO-K1 ctr=13*;KCNQ1 pot spec=10*;KCNQ2 pot conf=5.0*;Kir21 spec=-46;KCNQ2 W236L MoA=i
COc1ccc(Cc2c(C)nc(N)nc2Cl)cc1	1.2	i	·	·
CCNC(=S)Nc1ccc(OCc2nc3ccccc3s2)cc1	·	i	·	·
CC(NC(=O)/C=C/c1ccccc1)c1ccccc1 (stereo unspecified)	17*	i	i	i	CHO-K1 ctr=2.8*;KCNQ1 pot spec=20*;KCNQ2 pot conf=30*;Kir21 spec=-10;KCNQ2 W236L MoA=i
Cc1ccc(C2(C)NC(=O)N(CC(=O)NC(=O)NC(C)(C)C)C2=O)cc1 (stereo unspecified)	·	i	·	·
O=C(COC(=O)C1CCN(c2ccc(C(F)(F)F)cn2)CC1)c1ccc(F)cc1	·	i	·	·
CC1(CCC(=O)N2CCCC(N3CCN(c4cccc(C(F)(F)F)c4)CC3)C2)CC1 (stereo unspecified)	·	i	·	·
CC(/C=C/C(=O)c1ccc(C)cc1)=C\c1ccccc1	·	i	·	·
Cc1nn(Cc2ccccc2)c(Cl)c1C(=O)OCc1nnc(-c2ccccc2)o1	0.79	i	·	·
C=CCNC(=O)c1ccc(Cn2cc(C(F)(F)F)ccc2=O)cc1	0.03	i	·	·
S=c1nc(Cc2ccc(Cl)cc2)[nH]c2ccccc12	11*	i	i	158%*	CHO-K1 ctr=-8;KCNQ1 pot spec=-8;KCNQ2 pot conf=6.1*;Kir21 spec=-41;KCNQ2 W236L MoA=i
CCN(CC)c1ccc(NC(=O)C2CC3CCC2C3)cc1 (stereo unspecified)	23*	i	i	i	CHO-K1 ctr=2.7*;KCNQ1 pot spec=-15;KCNQ2 pot conf=65*;Kir21 spec=-32;KCNQ2 W236L MoA=i
COc1cc(OC)c(OC)cc1CCC(C)NCCC(c1ccccc1)c1ccccc1 (stereo unspecified)	0.21	i	48%*	i
COc1cccc(C(=O)NC(C)c2cccc3ccccc23)c1OC (stereo unspecified)	·	i	·	·
CCSC1=C(C#N)C(c2cccs2)C(C(=O)OC)=C(C)N1 (stereo unspecified)	1.4	i	·	·
Cc1cc(C)cc(NC(=O)C2CC3CCC2C3)c1 (stereo unspecified)	0.29	i	·	·
Cc1ccc(SCC(=O)Nc2ccccc2N2CCOCC2)cc1	·	i	48%*	i

Compound activity: PubChem BioAssay, Johns Hopkins Ion Channel Center
